Measurements from publication PMC8384837, “Expanding the binding specificity for RNA recognition by a PUF domain”.

Experiments:
Experiment in all cases: yeast three-hybrid, YBZ-1, SC-Leu-His + 0.5 mM 3-AT, 4 days
Details in all cases: tags: N-Gal4 AD-HA kept; label: inside an RPR1-promoter hybrid RNA with tandem MS2 sites; ssRNA
PUM1 PUF domain R5-QTI = PUM1 PUF domain R5-QTI (Homo sapiens, UniProt Q14671 828-1176, C1007Q;R1008T;Q1011I)
Outline: (§1)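 Sequencing with Illumina followed PCR amplification of the repeat regions from transformants grown four days on SC-Leu (input) or SC-Leu-His + 0.5 mM 3-AT (selection). The transformants were strain YBZ-1 with a LexA–MS2 coat fusion and a HIS3 reporter, carrying Pumilio-1 PUF domain libraries and matching RNA elements. The interaction score is the log change in variant frequency from input to selection, computed in log2 with a pseudocount of 1 for absent variants.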

PUM1 PUF domain R1-RST = PUM1 PUF domain R1-RST (Homo sapiens, UniProt Q14671 828-1176, S863R;R864S;Q867T)
Outline: as §1

PUM1 PUF domain R1-KVR = PUM1 PUF domain R1-KVR (Homo sapiens, UniProt Q14671 828-1176, S863K;R864V;Q867R)
Outline: as §1

PUM1 PUF domain R1-RLC = PUM1 PUF domain R1-RLC (Homo sapiens, UniProt Q14671 828-1176, S863R;R864L;Q867C)
Outline: as §1

PUM1 PUF domain R3-MWY = PUM1 PUF domain R3-MWY (Homo sapiens, UniProt Q14671 828-1176, C935M;R936W;Q939Y)
Outline: as §1

PUM1 PUF domain R3-VFA = PUM1 PUF domain R3-VFA (Homo sapiens, UniProt Q14671 828-1176, C935V;R936F;Q939A)
Outline: as §1

PUM1 PUF domain R3-PWL = PUM1 PUF domain R3-PWL (Homo sapiens, UniProt Q14671 828-1176, C935P;R936W;Q939L)
Outline: as §1

PUM1 PUF domain R5-RWS = PUM1 PUF domain R5-RWS (Homo sapiens, UniProt Q14671 828-1176, C1007R;R1008W;Q1011S)
Outline: as §1

PUM1 PUF domain R5-PHG = PUM1 PUF domain R5-PHG (Homo sapiens, UniProt Q14671 828-1176, C1007P;R1008H;Q1011G)
Outline: as §1

PUM1 PUF domain R8-KHL = PUM1 PUF domain R8-KHL (Homo sapiens, UniProt Q14671 828-1176, N1122K;Y1123H;Q1126L)
Outline: as §1

PUM1 PUF domain R8-MRR = PUM1 PUF domain R8-MRR (Homo sapiens, UniProt Q14671 828-1176, N1122M;Y1123R;Q1126R)
Outline: as §1

PUM1 PUF domain R8-VYP = PUM1 PUF domain R8-VYP (Homo sapiens, UniProt Q14671 828-1176, N1122V;Q1126P)
Outline: as §1

PUM1 PUF domain R4-APM = PUM1 PUF domain R4-APM (Homo sapiens, UniProt Q14671 828-1176, N971A;H972P;Q975M)
Outline: as §1

PUM1 PUF domain R3-WCA = PUM1 PUF domain R3-WCA (Homo sapiens, UniProt Q14671 828-1176, C935W;R936C;Q939A)
Outline: as §1

PUM1 PUF domain R3-GPW = PUM1 PUF domain R3-GPW (Homo sapiens, UniProt Q14671 828-1176, C935G;R936P;Q939W)
Outline: as §1

PUM1 PUF domain R6-RYT = molecular target: T1, PUM1 PUF domain R6-RYT (Homo sapiens, UniProt Q14671 828-1176, N1043R;Q1047T)
T1 sequence: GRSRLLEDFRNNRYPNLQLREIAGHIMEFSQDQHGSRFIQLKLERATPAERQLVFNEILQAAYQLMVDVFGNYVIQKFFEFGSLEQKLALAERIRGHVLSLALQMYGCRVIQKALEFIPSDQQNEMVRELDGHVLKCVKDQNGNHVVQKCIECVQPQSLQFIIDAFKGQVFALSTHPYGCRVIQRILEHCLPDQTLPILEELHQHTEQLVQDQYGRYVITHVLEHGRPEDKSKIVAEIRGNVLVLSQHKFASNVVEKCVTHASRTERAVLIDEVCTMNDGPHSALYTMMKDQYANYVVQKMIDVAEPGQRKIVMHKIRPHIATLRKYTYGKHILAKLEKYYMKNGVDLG
Outline: as §1

PUM1 PUF domain R4-RRY = PUM1 PUF domain R4-RRY (Homo sapiens, UniProt Q14671 828-1176, N971R;H972R;Q975Y)
Outline: as §1

PUM1 PUF domain R3-EFV = PUM1 PUF domain R3-EFV (Homo sapiens, UniProt Q14671 828-1176, C935E;R936F;Q939V)
Outline: as §1

PUM1 PUF domain R5-LYV = PUM1 PUF domain R5-LYV (Homo sapiens, UniProt Q14671 828-1176, C1007L;R1008Y;Q1011V)
Outline: as §1

PUM1 PUF domain R3-ACF = PUM1 PUF domain R3-ACF (Homo sapiens, UniProt Q14671 828-1176, C935A;R936C;Q939F)
Outline: as §1

PUM1 PUF domain R4-APM, sequence (Q14671 828-1176 N971A/H972P/Q975M): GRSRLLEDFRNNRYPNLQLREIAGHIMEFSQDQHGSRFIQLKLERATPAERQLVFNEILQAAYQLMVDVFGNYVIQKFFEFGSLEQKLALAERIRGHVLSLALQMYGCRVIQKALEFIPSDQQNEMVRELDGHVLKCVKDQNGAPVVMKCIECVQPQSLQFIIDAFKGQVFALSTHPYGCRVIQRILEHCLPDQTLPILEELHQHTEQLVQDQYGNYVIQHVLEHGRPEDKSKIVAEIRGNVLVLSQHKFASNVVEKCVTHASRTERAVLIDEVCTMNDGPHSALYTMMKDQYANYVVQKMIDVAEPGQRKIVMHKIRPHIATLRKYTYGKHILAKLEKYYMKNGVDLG
PUM1 PUF domain R8-VYP, sequence (Q14671 828-1176 N1122V/Q1126P): as the sequence (Q14671 828-1176 N971A/H972P/Q975M) above, with A144N, P145H, M148Q, N295V, Q299P counted along it
PUM1 PUF domain R3-VFA, sequence (Q14671 828-1176 C935V/R936F/Q939A): as the sequence (Q14671 828-1176 N971A/H972P/Q975M) above, with C108V, R109F, Q112A, A144N, P145H, M148Q counted along it
PUM1 PUF domain R3-PWL, sequence (Q14671 828-1176 C935P/R936W/Q939L): as the sequence (Q14671 828-1176 N971A/H972P/Q975M) above, with C108P, R109W, Q112L, A144N, P145H, M148Q counted along it
PUM1 PUF domain R1-RLC, sequence (Q14671 828-1176 S863R/R864L/Q867C): as the sequence (Q14671 828-1176 N971A/H972P/Q975M) above, with S36R, R37L, Q40C, A144N, P145H, M148Q counted along it
PUM1 PUF domain R1-KVR, sequence (Q14671 828-1176 S863K/R864V/Q867R): as the sequence (Q14671 828-1176 N971A/H972P/Q975M) above, with S36K, R37V, Q40R, A144N, P145H, M148Q counted along it
PUM1 PUF domain R5-PHG, sequence (Q14671 828-1176 C1007P/R1008H/Q1011G): as the sequence (Q14671 828-1176 N971A/H972P/Q975M) above, with A144N, P145H, M148Q, C180P, R181H, Q184G counted along it
PUM1 PUF domain R8-MRR, sequence (Q14671 828-1176 N1122M/Y1123R/Q1126R): as the sequence (Q14671 828-1176 N971A/H972P/Q975M) above, with A144N, P145H, M148Q, N295M, Y296R, Q299R counted along it
PUM1 PUF domain R3-ACF, sequence (Q14671 828-1176 C935A/R936C/Q939F): as the sequence (Q14671 828-1176 N971A/H972P/Q975M) above, with C108A, R109C, Q112F, A144N, P145H, M148Q counted along it
PUM1 PUF domain R5-RWS, sequence (Q14671 828-1176 C1007R/R1008W/Q1011S): as the sequence (Q14671 828-1176 N971A/H972P/Q975M) above, with A144N, P145H, M148Q, C180R, R181W, Q184S counted along it

In the case of “GGCUAGAACUAGUGGAUCCCCCGGCGCCCGGCGGCUCGAGCCCGGGUAAGUGUGAAUAGUCUGCAUGCCGCCGGGCGCCAUGCCUGCAGGUCGACUCUAGAAAACAUG”, the binding signal (PUM1 PUF domain R5-QTI) is reported as 3.11 log2 enrichment (interaction score).

In the case of “GGCUAGAACUAGUGGAUCCCCCGGCGCCCGGCGGCUCGAGCCCGGGUAAGUGUAAAUUGUCUGCAUGCCGCCGGGCGCCAUGCCUGCAGGUCGACUCUAGAAAACAUG”, the binding signal (PUM1 PUF domain R1-RST) is reported as 3.88 log2 enrichment (interaction score), the binding signal (PUM1 PUF domain R1-KVR) is reported as 5.73 log2 enrichment (interaction score) and the binding signal (PUM1 PUF domain R1-RLC) is reported as 1.93 log2 enrichment (interaction score).

In the case of “GGCUAGAACUAGUGGAUCCCCCGGCGCCCGGCGGCUCGAGCCCGGGUAAGUGUAAAUGGUCUGCAUGCCGCCGGGCGCCAUGCCUGCAGGUCGACUCUAGAAAACAUG”, the binding signal (PUM1 PUF domain R1-RST) is reported as 2.92 log2 enrichment (interaction score).

For “GGCUAGAACUAGUGGAUCCCCCGGCGCCCGGCGGCUCGAGCCCGGGUAAGUGUAAUUAGUCUGCAUGCCGCCGGGCGCCAUGCCUGCAGGUCGACUCUAGAAAACAUG”, the binding signal (PUM1 PUF domain R3-MWY) was 3.31 log2 enrichment (interaction score), the binding signal (PUM1 PUF domain R3-VFA) was 2.77 log2 enrichment (interaction score) and the binding signal (PUM1 PUF domain R3-PWL) was 3.68 log2 enrichment (interaction score).

For “GGCUAGAACUAGUGGAUCCCCCGGCGCCCGGCGGCUCGAGCCCGGGUAAGUGUUAAUAGUCUGCAUGCCGCCGGGCGCCAUGCCUGCAGGUCGACUCUAGAAAACAUG”, the binding signal (PUM1 PUF domain R5-RWS) was 6.47 log2 enrichment (interaction score) and the binding signal (PUM1 PUF domain R5-PHG) was 4.37 log2 enrichment (interaction score).

“GGCUAGAACUAGUGGAUCCCCCGGCGCCCGGCGGCUCGAGCCCGGGUAAGUGUAAAUCGUCUGCAUGCCGCCGGGCGCCAUGCCUGCAGGUCGACUCUAGAAAACAUG” was tested, and the binding signal (PUM1 PUF domain R1-RST) was 5.18 log2 enrichment (interaction score), the binding signal (PUM1 PUF domain R1-KVR) was 1.81 log2 enrichment (interaction score) and the binding signal (PUM1 PUF domain R1-RLC) was 3.21 log2 enrichment (interaction score).

“GGCUAGAACUAGUGGAUCCCCCGGCGCCCGGCGGCUCGAGCCCGGGUAAGCGUAAAUAGUCUGCAUGCCGCCGGGCGCCAUGCCUGCAGGUCGACUCUAGAAAACAUG” was tested, and the binding signal (PUM1 PUF domain R8-KHL) was 5.8 log2 enrichment (interaction score), the binding signal (PUM1 PUF domain R8-MRR) was 2.54 log2 enrichment (interaction score) and the binding signal (PUM1 PUF domain R8-VYP) was 3.87 log2 enrichment (interaction score).

“GGCUAGAACUAGUGGAUCCCCCGGCGCCCGGCGGCUCGAGCCCGGGUAAGUGUAUAUAGUCUGCAUGCCGCCGGGCGCCAUGCCUGCAGGUCGACUCUAGAAAACAUG” was tested, and the binding signal (PUM1 PUF domain R4-APM) was 2.03 log2 enrichment (interaction score).

In the case of “GGCUAGAACUAGUGGAUCCCCCGGCGCCCGGCGGCUCGAGCCCGGGUAAGUGUAAGUAGUCUGCAUGCCGCCGGGCGCCAUGCCUGCAGGUCGACUCUAGAAAACAUG”, the binding signal (PUM1 PUF domain R3-WCA) is reported as 3.27 log2 enrichment (interaction score) and the binding signal (PUM1 PUF domain R3-VFA) is reported as 2.39 log2 enrichment (interaction score).

“GGCUAGAACUAGUGGAUCCCCCGGCGCCCGGCGGCUCGAGCCCGGGUAAGUGUACAUAGUCUGCAUGCCGCCGGGCGCCAUGCCUGCAGGUCGACUCUAGAAAACAUG” was tested, and the binding signal (PUM1 PUF domain R4-APM) was 2.11 log2 enrichment (interaction score).

“GGCUAGAACUAGUGGAUCCCCCGGCGCCCGGCGGCUCGAGCCCGGGUAAGUGUAAAUAGUCUGCAUGCCGCCGGGCGCCAUGCCUGCAGGUCGACUCUAGAAAACAUG” was tested, and the binding signal (PUM1 PUF domain R3-GPW) was 4.04 log2 enrichment (interaction score), the binding signal (PUM1 PUF domain R6-RYT) was 2.71 log2 enrichment (interaction score) and the binding signal (PUM1 PUF domain R4-RRY) was 2.87 log2 enrichment (interaction score). For the same sequence, the binding signal (PUM1 PUF domain R3-EFV) was 3.71 log2 enrichment (interaction score), the binding signal (PUM1 PUF domain R5-LYV) was 3.28 log2 enrichment (interaction score) and the binding signal (PUM1 PUF domain R8-KHL) was 4.75 log2 enrichment (interaction score). For the same sequence, the binding signal (PUM1 PUF domain R4-APM) was 4.28 log2 enrichment (interaction score), the binding signal (PUM1 PUF domain R3-ACF) was 4.04 log2 enrichment (interaction score) and the binding signal (PUM1 PUF domain R3-PWL) was 2.76 log2 enrichment (interaction score). The binding signal (PUM1 PUF domain R8-MRR) was 1.68 log2 enrichment (interaction score), the binding signal (PUM1 PUF domain R8-VYP) was 2.77 log2 enrichment (interaction score) and the binding signal (PUM1 PUF domain R5-PHG) was 4.89 log2 enrichment (interaction score).
